# High-throughput results deposited in PubChem by National Center for Advancing Translational Sciences (NCATS).
# Shiga toxin inh: Shiga toxin inhibition | Vero cells, Shiga toxin protein synthesis inhibition reporter | inhibition, % at 38.7 µM | actives 9.2% (n = 290,000); in the data active = inhibition mostly above about 28%, no sharp cut-off; inactive = mostly below about 43%; note: 0% is about no effect
# HCV inhibitor: inhibitors of hepatitis C virus infection; Huh7.5.1 HCVcc-Cre infection, luciferase reporter, 44 h; Potency, µM (series often up to 41.8 µM), inactives show at the highest dose activity change, negative = inhibition, actives largely listed as inhibitors; actives 3.4% (n = 340,000); AID 651820; note: potency is the fitted concentration of half-maximal effect; % is set by controls: 0 for no effect and ±100 for the full control effect
#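 Infectious HCVcc-Cre (~0.5 moi) was added to cells just after compound, with cells seeded 4 h earlier at 1,000 per well. Luciferase activity after 44 h culture reported infection; substrate was incubated 15 min at room temperature before reading.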
# Pf growth 96h: P. falciparum growth inhibition at 96 hour, primary screen for plastid delayed-death inhibitors. Potency, µM (highest dose often 28.7 µM), without a hit: top-dose activity change, negative = inhibition, hits mostly inhibitors. P. falciparum luciferase reporter growth, 96 h. AID 504834. actives 6.9% (n = 320,000); note: potency is the fitted concentration of half-maximal effect; % is set by controls: 0 for no effect and ±100 for the full control effect
#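 Compounds incubated with erythrocytes infected by luciferase-expressing P. falciparum (2% hematocrit, 0.05% parasitemia final) for 96 hours, 37 C in 5% CO2. Growth inhibition scored as decreased luciferase luminescence.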
# Pf growth 48h: inhibits P. falciparum growth in the first generation, 48 h; Potency, µM (series often up to 28.7 µM), for inactives: at the top dose activity change, negative = inhibition, usual class: inhibitors; P. falciparum luciferase growth in erythrocytes, 48 h; actives 5.9% (n = 310,000); AID 504832; note: potency is the fitted concentration of half-maximal effect; % is set by controls: 0 for no effect and ±100 for the full control effect
#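 Firefly luciferase activity from engineered P. falciparum reports growth; inhibitors lower the luminescent signal. Cultures contained 2% hematocrit erythrocytes at 0.1% final parasitemia.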
# HCMV inh: inhibitors of human cytomegalovirus. HFF cells, HCMV-luciferase reporter, 72 h; stronger effect = lower value. activity change, negative = inhibition, % at 57.5 µM. actives 4.5% (n = 410,000). AID 1259415; in the data active = activity change below about -60%; inconclusive = no clear call, values can overlap the other calls; inactive = above about -39%; note: % is set by controls: 0 for no effect and ±100 for the full control effect
#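 Human foreskin fibroblasts infected with luciferase-reporter HCMV at MOI 1 PFU/cell, compounds at two doses. Luciferase measured 72 h post infection; normalized to buffer-only basal and Salinomycin (10uM) controls.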
# CHX counter: affects cycloheximide protein synthesis inhibition readout, counter-screen. cell reporter, cycloheximide protein synthesis inhibition counterscreen. max response, %. actives 12% (n = 300,000). AID 2314; in the data active = max response mostly above about 13%, no sharp cut-off; inactive = mostly below about 14%; note: read at 38.3 µM for the half of the compounds with a filed dose; 0% is about no effect
# Numbers without * were called inactive; ? = inconclusive; . = no result shown; [ ] = remark or other dose. The list is not random: actives were taken first. Their share in the collection is about 21%. Unless noted, calls come from the whole dose curve; as a rule, active = well fitted inhibition curve with a large enough effect; inconclusive = small, poorly fitted or top-dose-only effect, or another doubt; inactive = no such curve, though single readings can be large or run the other way.
SMILES,Shiga toxin inh,HCV inhibitor,Pf growth 96h,Pf growth 48h,HCMV inh,CHX counter
C/C(CC(=O)Nc1ccc2c(c1)OCCO2)=N\NC(=O)Cc1ccc(Cl)cc1,129*,-23%,?,7%,4,-2
COc1ccccc1CN1C[C@@H]2C[C@@H](C3=Cc4cccc(OC)c4OC3)N3CCC[C@@]23C1=O,2,?,15%,4.7µM*,-23,-1
CCN(C(=O)CSc1nc2n[nH]c(C)c2c(=N)n1-c1cccc(OC)c1)c1cccc(C)c1,.,.,.,.,-21,.
C=C1C(=O)O[C@@H]2[C@H]1CC[C@H](C)[C@]1(O)CCC(=O)[C@@]21C,48,?,0%,7%[0.00184 µM],-68*,21*
Cc1c(C(=O)NCCN(C)C)sc2nc3n(c(=O)c12)CCC3,.,.,.,.,15,.
CCOc1ccccc1NC(=O)c1cccc(NC(=O)CC(c2ccccc2)c2ccccc2)c1,-12,?,?,?,?,8
CSCCC(NC(=O)c1cccc([N+](=O)[O-])c1)C(=O)OCC(=O)N1CCCC1=O (centres undefined),.,6%,56%,0%,-22,.
O=C(Cc1cccs1)N/N=C/C=C/c1ccccc1[N+](=O)[O-],62*,-22%,93%,49%,23,22*
O=C(Cc1ccccc1F)Nc1nc(-c2ccc(F)cc2)cs1,64*,-11%,53%,36%,-14,26*
Cc1cc(NCCO)nc(-n2nc(C)cc2C)n1,34,11%,?,?,-18,-2
CC1CCC2(CC1)NC(=O)N(NC(=O)c1cccs1)C2=O (centres undefined),.,15%,0%,-24%,-5,.
O=C(Nc1ccc(OCC(=O)N2CCOCC2)cc1)c1ccccc1F,53,2%,?,31%,-27,21*
Cc1ccc(C)c(NC(=S)N(Cc2ccco2)C(C)c2cccs2)c1 (centres undefined),23,14%,-24%,?,-36,-7
COc1ccc(O)c(-c2cc(-c3ccc(F)cc3)n[nH]2)c1,116*,?,-87%,?,9,50*
O=S1(=O)c2ccc(Br)cc2N2CCC[C@H]2CN1Cc1ccccc1,.,?,.,.,-35,.
COc1ccc(-c2ccn(-c3cccc(F)n3)n2)cc1,98*,-29%,-43%,-13%,-29,48*
COc1ccc(NC(=O)COC(=O)C2CC3C=CC2C3)cc1 (centres undefined),42*,15%,73%,46%,-10,20*
CN(Cc1cccs1)CC(O)COCc1ccco1 (centres undefined),1,1%,12%,-15%,54,3
Cc1ccc(C)c(OC(=O)c2cccnc2)c1,.,11%,?,28%,.,0
CCCCOc1ccc(C(=O)O)cc1,-17,-1%,.,9%,54,-4
O=C(OCC(=O)c1cccs1)c1ccccc1,51,11%,-14%,137%,-33,31*
Cc1ccc(NCc2ccccc2-c2nnc(-c3ccccc3Cl)o2)c(C)c1,.,.,.,.,4,.
CCOC(=O)c1ccc(N2C(=O)c3n[nH]c(-c4ccco4)c3C2c2ccc(OCC)cc2)cc1 (centres undefined),.,.,.,.,-88*,.
COc1ccc(N2CCN(C(=O)C(=O)c3c[nH]c4ccccc34)CC2)cc1,-5,-11%,?,7%,28,0
Cc1nc2c(n1C1CCCCC1)C(=O)c1ccccc1C2=O,20,-12%,1.3µM*,1.9µM*,-21,-3
SMILES,Shiga toxin inh,HCV inhibitor,Pf growth 96h,Pf growth 48h,HCMV inh,CHX counter
Cc1ccc2sc(N3CCN(C(=O)c4ccc([N+](=O)[O-])o4)CC3)nc2c1C,.,?,0.74µM*,0.37µM*,-7,.
O=C(c1ccccc1)C(CN1CCCCC1)c1ccccc1 (centres undefined),.,?,.,.,-68*,.
CCOC(=O)c1c(C)n(C)c2ccc(O)cc12,.,.,?,-13%,-2,.
CCn1nc(C(=O)NNC(=O)c2ccccc2OCc2c(C)noc2C)c2ccccc2c1=O,.,?,?,?,-83*,.
CCCCC1OC(CCc2ccccc2)CC2=C1C(=O)OC(C)(C)O2 (centres undefined),.,.,.,.,19,.
COc1ccc(/C=N/N=C2\SCC(=O)N2c2c(C)n(C)n(-c3ccccc3)c2=O)cc1OC,13,0%,?,13µM*,-27,-1
CC(C)CC1Nc2ncnc(N3CCN(c4ccccn4)CC3)c2N(Cc2ccccc2)C1=O (centres undefined),.,-24%,.,.,-3,.
CCNC(=O)c1ccc(CSc2nc3ccccc3s2)cc1,-11,?,?,2%,.,-2
COC(=O)C[C@@H]1C=C[C@@H](NC(=O)C2CCC2)[C@@H](CO)O1,.,.,.,.,-24,.
Oc1cc(-c2ccc(N3CCCCC3)nc2)cc2cccnc12,.,.,2.9µM*,4.1µM*,.,.
Cc1ccc(S(=O)(=O)Nc2cc3c(C(=O)OCc4ccccc4)c(C)oc3c3ccccc23)c(C)c1,.,.,.,.,19,.
O=C1NC2(CCCCCC2)C(=O)N1Cc1cccc([N+](=O)[O-])c1,-7,-17%,-15%,4%[0.00184 µM],1,1
C[C@]12c3[nH]c4ccc(Cl)cc4c3CCN1C(=O)[C@@H](CC(=O)NCc1cccc(C(F)(F)F)c1)C[C@@H]2C(=O)N1CCOCC1,.,7.1µM*,.,.,-15,.
COc1ccc(OCC(=O)NC2CCCCCCC2)cc1,42*,13%,-4%,43%,20,27*
Cc1cc(C(=O)N/N=C/c2ccc([N+](=O)[O-])cc2)c(C)o1,-3,-17%,-3%,29%,-15,11
O=C(COc1ccccc1Cl)NCc1ccco1,30,11%,.,28%,28,23*
CCn1cc(CN2CCCC(C(=O)Nc3cccc(-n4cccn4)c3)C2)c(C)n1 (centres undefined),-6,15%,10µM*,-29%,-33,16
CCOc1ccccc1-c1c2cc(O)c(=O)cc-2oc2cc(O)c(O)cc12,6,-16%,26%,13µM*,.,-3
CCNc1nc(CC)nc2c1oc1ccccc12,-9,-16%,?,0%,4,-2
Cc1cccc(NC(=S)NCCc2ccc3c(c2)OCCO3)c1C,2,?,?,-2%,-36,7
CCOC(=O)N1CCC(N2CCN(S(=O)(=O)c3ccc4ccccc4c3)CC2)CC1,-16,.,12µM*,.,33,-5
COCCN(Cc1ccccc1)C(=O)c1ccc2c(=O)n3c(nc2c1)CCC3,.,6%,11%,18%,0,.
CO[C@H]1[C@H](O[C@H]2O[C@@H](C)[C@@H](O[C@@H]3C[C@](C)(O)[C@H](OC(=O)CC(C)C)[C@H](C)O3)[C@@H](N(C)C)[C@@H]2O)[C@@H](CC=O)C[C@@H](C)[C@@H](O)/C=C\C=C/C[C@@H](C)OC(=O)C[C@H]1OC(C)=O,.,.,0.41µM*,4.5µM*,.,.
COc1cccc(CNC(=O)c2c(C)oc3nc(C)nc(N4CCOCC4)c23)c1,.,.,.,.,-13,.
Cc1c(OCC(=O)N2C[C@H]3C[C@@H](C2)c2cccc(=O)n2C3)ccc2c3c(c(=O)oc12)CCCC3,-6,3%,?,-28%,-23,-2
CCOC(=O)c1ccc(NC(=O)CSc2nc3ncccc3[nH]2)cc1,16*,-19%,?,23%,3,23*
